For 69 compounds, hERG blockade results are on record in PubChem BioAssay AID376 (PDSP, 2006).

The whole screen tested about 2,000 compounds, of which about 250 (12%) were called active. Only a selection was taken, and actives are over-represented in it overall. Unmarked numbers belong to inactive results. Cut-off read from the data, not from the text of the source: active = hERG blockade below about -20% or above about 20%; inactive = in between.

The target in this experiment is Voltage-gated inwardly rectifying potassium channel KCNH2 (Homo sapiens) (UniProt Q12809). Kind of experiment: KCNH2 potassium channel function modulators, cell-based (AID 376).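 Note: 0% = buffer alone and 100% = reference blocker.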 The conditions noted are these: hERG-expressing cells, channel activity single-concentration screen; concentration not given here.
Chain of Voltage-gated inwardly rectifying potassium channel KCNH2 (Homo sapiens) (Q12809 whole entry, looked up): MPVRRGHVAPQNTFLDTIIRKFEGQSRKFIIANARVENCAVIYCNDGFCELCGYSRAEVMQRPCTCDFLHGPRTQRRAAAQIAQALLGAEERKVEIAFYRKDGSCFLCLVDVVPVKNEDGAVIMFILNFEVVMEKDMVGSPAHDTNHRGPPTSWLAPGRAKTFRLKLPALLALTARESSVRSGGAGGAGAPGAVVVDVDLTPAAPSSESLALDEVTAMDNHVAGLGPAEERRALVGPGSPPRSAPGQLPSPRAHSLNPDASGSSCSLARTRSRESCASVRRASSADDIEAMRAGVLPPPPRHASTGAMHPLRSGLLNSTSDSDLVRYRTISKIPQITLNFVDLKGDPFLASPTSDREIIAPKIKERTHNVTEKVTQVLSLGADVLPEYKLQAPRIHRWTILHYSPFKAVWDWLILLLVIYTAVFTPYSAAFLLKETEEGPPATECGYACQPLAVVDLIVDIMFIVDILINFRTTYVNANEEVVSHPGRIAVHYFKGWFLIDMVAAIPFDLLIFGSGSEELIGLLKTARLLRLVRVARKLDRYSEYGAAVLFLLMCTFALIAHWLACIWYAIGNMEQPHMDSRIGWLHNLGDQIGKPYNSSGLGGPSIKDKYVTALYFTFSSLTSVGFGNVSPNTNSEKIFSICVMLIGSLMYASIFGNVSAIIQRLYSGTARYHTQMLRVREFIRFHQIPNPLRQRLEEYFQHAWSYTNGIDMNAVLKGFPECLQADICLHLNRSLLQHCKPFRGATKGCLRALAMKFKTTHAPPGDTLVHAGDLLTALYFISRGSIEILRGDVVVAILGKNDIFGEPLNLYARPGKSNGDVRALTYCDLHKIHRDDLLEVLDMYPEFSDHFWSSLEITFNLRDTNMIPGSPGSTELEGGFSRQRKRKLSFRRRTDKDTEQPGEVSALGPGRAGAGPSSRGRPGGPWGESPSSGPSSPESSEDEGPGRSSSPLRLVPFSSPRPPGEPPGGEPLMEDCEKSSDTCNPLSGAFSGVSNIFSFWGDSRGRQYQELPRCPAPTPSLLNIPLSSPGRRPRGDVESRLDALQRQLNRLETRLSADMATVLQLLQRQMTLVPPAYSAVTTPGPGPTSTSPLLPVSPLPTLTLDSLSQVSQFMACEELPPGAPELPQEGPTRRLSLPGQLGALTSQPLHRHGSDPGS
For the compound `CN(C)Cc1ccc(-c2cc3onc(-c4ccccc4)c3c(=O)n2C)cc1`, the hERG blockade is 10.3%.

Regarding `CN=C(N)N=C(N)Nc1cc2ccccc2c2ccccc12`, the hERG blockade is -54.4% (active).

In the case of `CC(CCN)(CCN)[N+](=O)[O-]`, the hERG blockade is -18.2%.

For `CN1CCCN(C)C1c1cc([N+](=O)[O-])ccc1O`, the hERG blockade was 11.9%.

Consider `Cc1ccc(S(=O)(=O)NC(=O)OC23COCN2COC3)cc1`, for which the hERG blockade is -18.8%.

Take `Cc1cc(C(C)(C)C)c(OCCCN2CCOCC2)c(C(C)(C)C)c1`: the hERG blockade was 20.8% (active).

With `Cc1nnc(S(=O)(=O)c2ccc(N=Nc3c(N)nc(N)nc3N)cc2)s1`, the hERG blockade is -0.733%.

Turning to `O=S(=O)(c1ccc2ccccc2c1)N1CCN(S(=O)(=O)c2ccc3ccccc3c2)CC1`, the hERG blockade was -1.84%.

For `OCCNC1c2cc(Cl)ccc2-c2c(Cl)cc(Cl)cc21` (centres undefined), the hERG blockade is 46.9% (active).

In the case of `CCN(CC)CCN1c2ccccc2Sc2ccc3ccccc3c21`, the hERG blockade is 28.5% (active).

As for `CC(=O)OC1CCC2(C)C(=CCC3C2CCC2(C)C(c4cc(C(F)(F)F)n(C(C)=O)n4)CCC32)C1` (centres undefined), the hERG blockade was 20.6% (active).

`OC(c1cc(-c2ccc(Cl)cc2)nc2ccccc12)C1CCCCN1` (centres undefined): the hERG blockade was 74.7% (active).

With `CN(C)CCCSc1nc2ccccc2[nH]1`, the hERG blockade was -13.7%.

With `COc1ccc(C=C(C#N)C(N)=O)cc1OC`, the hERG blockade was 4.46%.

Turning to `NC(CSc1nc2ccccn2c1[N+](=O)[O-])C(=O)O` (centres undefined), the hERG blockade was -1.31%.

Regarding `c1cncc(CNc2ncn[nH]2)c1`, the hERG blockade was -6.56%.

With `CC(C)C(Sc1nc(N)nc2nc[nH]c12)C(=O)O` (centres undefined), the hERG blockade was 1.36%.

As to `Clc1ccc(CSCCc2ccncc2)cc1Cl`, the hERG blockade was 14.8%.

For `Cc1ncc(CSc2ccccc2N)c(CO)c1O`, the hERG blockade was -7.6%.

Take `CC(C)(C)c1ccc(NS(=O)(=O)c2ccc(N)cc2)cc1`: the hERG blockade is -2.98%.

`COC(=O)C1(C)CCC(c2ccc(C)cc2)=C(CC(=O)O)C1` (centres undefined): the hERG blockade is -13.4%.

Turning to `Cc1ccc(CCCC(=O)O)cc1C`, the hERG blockade is 6.44%.

For the compound `OC(CCN1CCCCC1)(c1ccccc1)c1ccccc1`, the hERG blockade is 11.6%.

For the compound `CC(=N[O-])C(C)=N[O-].CC(=N[O-])C(C)=N[O-].[CH2-]CCN1CCOCC1.[Co].c1ccncc1`, the hERG blockade was 17.9%.

Take `CN1CCN(CC(=O)Nc2cccc3ccccc23)CC1`: the hERG blockade was 8.36%.

On to `O=[N+]([O-])c1ccc2c(c1)c(S(=O)(=O)O)cc1nonc12`, for which the hERG blockade is -6.88%.

`OC(c1cc(C(F)(F)F)nc2c(Cl)cc(Cl)cc12)C1CCCCN1` (centres undefined): the hERG blockade was 28.7% (active).

For the compound `S=C(S)NCCCn1ccnc1`, the hERG blockade is -3.79%.

`COC(=O)CCC(C)C1CCC2C3CCC4CC5CCC4(C)C3(O5)C(Br)C(Br)C12C` (centres undefined): the hERG blockade was 5.42%.

For the compound `Clc1ccc2c(N3CCC(CCC4CCN(c5ncnc6cc(Cl)ccc56)CC4)CC3)ncnc2c1`, the hERG blockade is -8.41%.

As for `O=C(O)c1cncc(C(=O)O)c1`, the hERG blockade was 3.7%.

Consider `O=C1Nc2ccccc2C1=Nc1cccc2ncccc12`, for which the hERG blockade was -1.09%.

`CN(C)CCCN=C(N)N`: the hERG blockade was -7.66%.

As for `CC(=O)Nc1ccc2c(c1)C(=Cc1ccc([N+](C)(C)C)cc1)c1ccccc1-2`, the hERG blockade was 24.7% (active).

Regarding `N=C(N)SCCSC(=N)N`, the hERG blockade was 9.63%.

Regarding `CC(=NO)c1ccc2cc(Br)c3ccccc3c2c1`, the hERG blockade was 61.6% (active).

In the case of `CCOc1ccccc1C=C(C#N)C(N)=O`, the hERG blockade was -12.6%.

As for `CCC(C)(C)c1ccc(Oc2cccc(C(=O)O)c2)cc1`, the hERG blockade is -10.7%.

Consider `O=C(O)c1ccccc1-c1ccccc1C(=O)Nc1ccc2c(c1)Cc1cc(F)ccc1-2`, for which the hERG blockade was -4.28%.

On to `CC1=CC(C2C(=NO)C=C(C)CC2(C)C)C(O)C(C)(C)C1` (centres undefined), for which the hERG blockade was 2.54%.

Take `CC(=Cc1ccc(Cl)cc1)C(C)(C)C(=O)O`: the hERG blockade is -2.46%.

Consider `CC12CCC3c4ccc(O)cc4CCC3C1CC(=NO)C2O` (centres undefined), for which the hERG blockade is -10.7%.

`C[N+](C)([O-])Cc1cc(-c2ccccc2)ccc1O`: the hERG blockade is -15.8%.

On to `Cc1ccc(S(=O)(=O)OC2CC(C(C)(C)C)CCC2c2ccccc2)cc1` (centres undefined), for which the hERG blockade is 2.36%.

Regarding `Cc1ccc(C)c(C(=N)c2ccccc2Cc2ccccc2)c1`, the hERG blockade is -12.5%.

Consider `CC(=NNC1=NCCN1)c1cn(C2=NCCN2)nc1C`, for which the hERG blockade was 48.8% (active).

For `N=c1ncn(CC=Cc2ccccc2)c2nc[nH]c12`, the hERG blockade is 15.2%.

Turning to `Nc1nc2nc3c(nc2c(=O)[nH]1)CN(c1ccc(C(=O)O)cc1)C3=O`, the hERG blockade is -6.18%.

In the case of `FC(F)(F)c1cccc(-c2nc3nc(Cl)c(Cl)nc3[nH]2)c1`, the hERG blockade was -24% (active).

Take `Clc1nc(NCCc2ccccc2)c2ncn(-c3ccccc3)c2n1`: the hERG blockade was 34.7% (active).

For `O=C(O)CSc1nc2ccccc2[nH]1`, the hERG blockade was -15.3%.

Turning to `CC(C)CCNc1ncnc2[nH]ncc12`, the hERG blockade was 0.816%.

As for `CC(NCCN(C)C)C1CCC2C3CCc4cc(O)ccc4C3CCC12C` (centres undefined), the hERG blockade was 22.1% (active).

Turning to `COc1ccc2nc3cc(Cl)ccc3c(Nc3ccc(O)c(CN4CCN(C)CC4)c3)c2c1`, the hERG blockade is 61.7% (active).

As for `O=C(O)c1nn(-c2ccccc2-c2n[nH]c(=O)[nH]c2=O)c(=O)[nH]c1=O`, the hERG blockade is 7.69%.

For the compound `N=Nc1c(OC(=O)Nc2ccccc2)[nH]c2ccccc12`, the hERG blockade is 18.5%.

As for `Ic1ccc2c(c1)N(c1ccccc1)c1cc(Nc3ccc4nc5ccc(I)cc5[n+](-c5ccccc5)c4c3)ccc1N2`, the hERG blockade is 30.3% (active).

In the case of `Oc1ccc2ccccc2c1C=Cc1ccc2c(Br)cc(Br)c(O)c2n1`, the hERG blockade is 11%.

Regarding `CCN(CCO)CC1CCCC2CCCCC21` (centres undefined), the hERG blockade was -6.41%.

Take `CN(C)CCCCN1CCc2c(n(C)c3ccccc23)C1=O`: the hERG blockade was -2.05%.

For the compound `NC(=S)SCCC(=O)O`, the hERG blockade is 0.17%.

As for `N#CC(C#N)=NNc1ccc2cn[nH]c2c1`, the hERG blockade is -4.08%.

Turning to `O=C(O)C1C2OC(C(Br)C2Br)C1C(=O)O` (centres undefined), the hERG blockade was -2.82%.

Consider `CN1CCCC1c1cccnc1.O=C(O)c1ccccc1O.O=C([OH2+])c1ccccc1O.O=C([OH2+])c1ccccc1O.[Mn+2]` (centres undefined), for which the hERG blockade is 13.4%.

With `OCCN(CCO)c1ncnc2nc[nH]c12`, the hERG blockade is 9.05%.

`O=C1c2ccccc2C(=O)c2c(Nc3cc4c5c(ccc6c7ccc8c9c(cc(Nc%10cccc%11c%10C(=O)c%10ccccc%10C%11=O)c(c3c56)c97)-c3ccccc3C8=O)C(=O)c3ccccc3-4)cccc21`: the hERG blockade was 34.1% (active).

Turning to `O=C(O)C1CC2(C1)CC(C(=O)O)C2` (centres undefined), the hERG blockade was -11.8%.

Turning to `CC(C)C1OC(C=Cc2ccccc2)OCC1(C)C` (centres undefined), the hERG blockade is 10.1%.

On to `COc1cccc2c1C(=N)c1c(O)c3c(c(O)c1C2=O)CC(O)(C(C)=O)CC3OC1CC(N)C(O)C(C)O1` (centres undefined), for which the hERG blockade was 32.2% (active).
